This note sets out measurements from PubChem BioAssay (NCATS).

Inconclusive results are not listed. A number with no mark means an inactive call. Activity calls are given as the source filed them. The call rests on the fitted dose curve; in most records, active means well fitted inhibition curve with a large enough effect; inconclusive means small, poorly fitted or top-dose-only effect; inactive means no such curve, though single readings can be large or run the other way.
Potency means the concentration at half of the fitted maximal effect.

A short description of this assay: BET inhibitor-based combinations targeting novel dependencies in MECOM-rearranged (r) AML: MV-4-11 cell line (AID 2202233). Further: nearly all actives have a fitted effect of over 45% in size.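 On viability, % of control: plate controls were DMSO for no effect and blank wells for full effect.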 The following applies: MV-4-11 AML viability, CellTiter-Glo luminescence, 48 h; series mostly up to 46 µM; viability, % of control: at the top concentration. An excerpt: Ecotropic viral insertion site 1 (EVI1) is located on chromosome 3q26.2 as part of the MECOM (MDS and EVI1 complex) locus. Under normal hematopoiesis, EVI1 is a regulator of hematopoietic stem cell maintenance and self-renewal and EVI1 levels decrease as the cells differentiate. In approximately 5-10% of de novo acute myeloid leukemia (AML) EVI1 is aberrantly expressed, including Chromosomal inv(3)(q21;q26.2) or t(3;3)(q21;q26.2) alterations (MECOM-r) that account for about 50% of AML with EVI1 overexpression 31. AMLs with high levels of EVI1 have a poor prognosis and an overall survival time averaging between 10-14 months. EVI1 overexpression confers resistance in leukemia cells, highlighting the need to develop new targeted therapies for EVI1 overexpressing AMLs. Here, we performed an unbiased chemical drug screening by evaluating the single agent activity of a collection of 2,480 oncology-focused, approved and investigational drugs (NCATS Mechanism Interrogation Plates, MIPE v5.0) against a panel of seven AML cell lines. These included four MECOM-r cell-lines (AML-191, AML-194, UCSD-AML1 and HNT-34) and three non-MECOM-r AMLs (MV4-11, OCI-AML3 and SET-2). Exploiting the mechanistic redundancy built in the library, we identified target-level sensitivities in MECOM-r AML cells and relative activity as compared to other AML subtypes.
A collection of 2480 mechanistically annotated dugs (MIPE v5.0) was used to screen four 3q26.2 rearranged AML cell lines and three non-3q26.2 rearranged AML cell lines. This library purposely exploits redundancy by including multiple inhibitors of key onco-targets, while simultaneously encompassing mechanistic diversity, targeting more than 800 distinct mechanisms of action. Briefly, cells were seeded in 5 uL of growth media using a Multidrop Combi dispenser into 1536 well white polystyrene tissue culture treated plates (Corning) at a density of 500cells/well. For each cell-line, for each of the 2480 drugs in MIPE v5.0 library, an 11-point dose curve was generated via a 1536 pin-tool. Plates were incubated for 48 hr at standard incubator conditions, covered by a stainless steel gasketed lid to prevent evaporation. Cell viability was determined by luminescence based, Cell Titer Glo assay (Promega). In detail, 3 uL of Cell Titer Glo were added to each well and plates were incubated at room temperature for 15 min with a stainless-steel lid in place. Luminescence readings were taken using a Viewlux (PerkinElmer) with a 2 s exposure time per plate. Compound dose-response curves were normalized to DMSO and empty well controls on each plate. Quantitative drug activity data from dose-response curves was determined utilizing area Under the Curve (AUC) and Z-transformed AUC (Z-AUC, a mean-centering transformation applied to each individual cell-line screened).
Regarding `C1CCC(C(CC2CCCCN2)C2CCCCC2)CC1` (stereo not given), the Potency is 8.33 µM (active).

As for `NCCS(=O)(=O)O`, the “viability, % of control” value was 128%.

As to `Cn1ncnc1[C@H]1c2n[nH]c(=O)c3cc(F)cc(c23)N[C@@H]1c1ccc(F)cc1`, the Potency is 0.0332 µM (active).

On to `Cn1c(CNc2ccc(C(=N)N)cc2)nc2cc(C(=O)N(CCC(=O)O)c3ccccn3)ccc21`, for which the viability, % of control was 133% [at 0.315 µM].

As for `O=C1NC(=O)C(c2c[nH]c3ccccc23)=C1c1c[nH]c2ccccc12`, the Potency was 2.63 µM (active).

Turning to `C[Se]CCC(N)C(=O)O` (stereo not given), the “viability, % of control” value was 92.2% [at 92.2 µM].

Consider `CCCc1nn(C)c2c(=O)[nH]c(-c3cc(S(=O)(=O)N4CCN(C)CC4)ccc3OCC)nc12`, for which the “viability, % of control” value was 96.2%.

Consider `Cc1ccccc1N1C(=O)c2cc(S(N)(=O)=O)c(Cl)cc2NC1C` (stereo not given), for which the “viability, % of control” value is 119%.

With `CN1CCN(CCOc2cc(OC3CCOCC3)c3c(Nc4c(Cl)ccc5c4OCO5)ncnc3c2)CC1`, the Potency was 13.2 µM (active).

For the molecule `CC(C)OC(=O)C1=CN(C(=O)c2ccc(F)c(F)c2)CC(C)(C)c2c1[nH]c1ccccc21`, the “viability, % of control” value is 125%.

As for `NS(=O)(=O)OC[C@@H]1C[C@@H](n2ccc3c(N[C@H]4CCc5ccccc54)ncnc32)C[C@@H]1O`, the Potency is 0.209 µM (active).

Take `CC(C)(Sc1cc(C(C)(C)C)c(O)c(C(C)(C)C)c1)Sc1cc(C(C)(C)C)c(O)c(C(C)(C)C)c1`: the “viability, % of control” value is 127%.

With `CCO[C@@H]1OC(=O)C[C@@H]1NC(=O)[C@@H]1CCCN1C(=O)[C@@H](NC(=O)c1ccc(N)c(Cl)c1)C(C)(C)C`, the “viability, % of control” value is 79.7%.

Regarding `CC#C[C@]1(O)CC[C@H]2[C@@H]3CCC4=CC(=O)CCC4=C3[C@@H](c3ccc(N(C)C)cc3)C[C@@]21C`, the Potency is 23.5 µM (active).

For `OC[C@H]1O[C@@H](O[C@@H]2[C@@H](CO)O[C@](O)(CO)[C@H]2O)[C@H](O)[C@@H](O)[C@H]1O`, the “viability, % of control” value was 124%.

`Cc1cnc(Nc2ccc(F)cc2Cl)nc1-c1c[nH]c(C(=O)N[C@H](CO)c2cccc(Cl)c2)c1`: the Potency was 20.9 µM (active).

Regarding `CC(C)C[C@H](NC(=O)[C@@H](NC(=O)c1cccc(-c2ccccc2)n1)[C@@H](C)O)B(O)O`, the Potency was 0.0512 µM (active).

In the case of `O=C(NCc1cccc(O)c1)Nc1nc(-c2ccncc2)cs1`, the Potency was 9.34 µM (active).

Consider `COc1ccc(-c2nc3ccc(C4=NNC(=O)CC4C)cc3[nH]2)cc1` (stereo not given), for which the Potency is 11.8 µM (active).

As to `O=C(Nc1cc(C(F)(F)F)cc(C(F)(F)F)c1)c1cc(Cl)ccc1O`, the Potency is 1.86 µM (active).

For `C=C1c2cccc(O)c2C(O)=C2C(=O)[C@@]3(O)C(O)=C(C(N)=O)C(=O)[C@@H](N(C)C)[C@@H]3[C@@H](O)[C@H]12`, the “viability, % of control” value was 111%.

Regarding `N#Cc1ccnc(N2C(=O)CC[C@H]2C(=O)N(c2cncc(F)c2)[C@H](C(=O)NC2CC(F)(F)C2)c2ccccc2Cl)c1`, the “viability, % of control” value was 106%.

`CCCCCN(CCC12CC3CC(CC(C3)C1)C2)C(=O)NCCCc1ccncc1`: the Potency was 13.2 µM (active).

Consider `CN1CCN(c2ccc(-c3cccc(CN4CCOCC4)c3)cc2NC(=O)c2c[nH]c(=O)cc2C(F)(F)F)CC1`, for which the Potency is 12.9 µM (active).

Take `CCC(=O)O[C@]1(C(=O)SCF)[C@H](C)C[C@H]2[C@@H]3C[C@H](F)C4=CC(=O)C=C[C@]4(C)[C@@]3(F)[C@@H](O)C[C@@]21C`: the “viability, % of control” value was 135%.

As for `Cc1ccc(NC(=O)Nc2cc(C(F)(F)F)ccc2F)cc1Nc1ccc2c(c1)NC(=O)/C2=C\c1ccc[nH]1`, the Potency was 16.6 µM (active).

For `Nc1ccn([C@@H]2C(F)=C(CO)[C@@H](O)[C@H]2O)c(=O)n1`, the Potency was 0.235 µM (active).

For the molecule `COc1cc(Nc2nc3ccccc3nc2NS(=O)(=O)c2ccc(NC(=O)c3ccc(C)c(OC)c3)cc2)cc(OC)c1`, the “viability, % of control” value was 110%.

For `COc1ccc(-c2ccc3c(N4CCOCC4)nc(N4C[C@@H](C)O[C@@H](C)C4)nc3n2)cc1CO`, the Potency is 1.05 µM (active).

For `COc1cc2c(cc1OC)CN(CCc1ccc(NC(=O)c3cccc4c(=O)c5cccc(OC)c5[nH]c34)cc1)CC2`, the “viability, % of control” value is 98.6%.

In the case of `CN1C(=O)N[C@@H](Cc2c[nH]c3c(Cl)cccc23)C1=O`, the “viability, % of control” value was 101%.

Consider `C[C@]12CCC(=O)C=C1[C@@H]1C[C@@H]1[C@H]1[C@@H]3[C@@H]4C[C@@H]4[C@@]4(CCC(=O)O4)[C@@]3(C)CC[C@@H]12`, for which the Potency was 16.6 µM (active).

With `CC(C)Cc1ccc(C(C)C(=O)O)cc1` (stereo not given), the “viability, % of control” value was 129%.

Regarding `O=c1c(-c2ccc(O)cc2)coc2cc(O[C@@H]3O[C@H](CO)[C@@H](O)[C@H](O)[C@H]3O)ccc12`, the Potency was 20.9 µM (active).

Take `CCOc1cc2ncc(C#N)c(Nc3ccc(F)c(Cl)c3)c2cc1NC(=O)/C=C/CN(C)C`: the Potency is 0.934 µM (active).

For `CCCc1nc(C(C)(C)O)c(C(=O)O)n1Cc1ccc(-c2ccccc2-c2nn[nH]n2)cc1`, the “viability, % of control” value is 114%.

`Cc1cc([C@@H](C)Nc2ccccc2C(=O)O)c2nc(N3CCOCC3)cc(=O)n2c1`: the Potency was 6.61 µM (active).

As for `O=C(O)Cn1nnc(-c2cc(N3CCC(Oc4cc(F)ccc4Br)CC3)no2)n1`, the “viability, % of control” value is 128%.

Regarding `Oc1ccc(C2=Cc3ccc(O)cc3OC2)cc1`, the Potency is 0.662 µM (active).

Take `COCCOc1nc(-c2ccc(Cl)c(Cl)c2)n(-c2ccc(NC(=O)CCl)cc2)n1`: the Potency is 5.25 µM (active).
